Laboratory results as given in PubChem BioAssay AID1851 (National Center for Advancing Translational Sciences (NCATS), 2009).
Screen size: about 16,000 compounds; about 2,600 (16%) were called active. About 20% were inconclusive and are not listed. The call rests on the fitted dose curve; in most records, active means well fitted curve in the direction sought with a large enough effect; inconclusive means small, poorly fitted or top-dose-only effect, or effect the other way; inactive means no such curve, though single readings can be large or run the other way. Not all results are given here.

The molecules below were run against Cytochrome P450 2D6 (Homo sapiens) (UniProt P10635) (assay: Cytochrome panel assay with activity outcomes). Settings: recombinant CYP, pro-luciferin dealkylation, luminescence, p450-cyp2d6; series mostly up to 57.1 µM.
Sequence of Cytochrome P450 2D6 (Homo sapiens) (P10635 whole entry, looked up): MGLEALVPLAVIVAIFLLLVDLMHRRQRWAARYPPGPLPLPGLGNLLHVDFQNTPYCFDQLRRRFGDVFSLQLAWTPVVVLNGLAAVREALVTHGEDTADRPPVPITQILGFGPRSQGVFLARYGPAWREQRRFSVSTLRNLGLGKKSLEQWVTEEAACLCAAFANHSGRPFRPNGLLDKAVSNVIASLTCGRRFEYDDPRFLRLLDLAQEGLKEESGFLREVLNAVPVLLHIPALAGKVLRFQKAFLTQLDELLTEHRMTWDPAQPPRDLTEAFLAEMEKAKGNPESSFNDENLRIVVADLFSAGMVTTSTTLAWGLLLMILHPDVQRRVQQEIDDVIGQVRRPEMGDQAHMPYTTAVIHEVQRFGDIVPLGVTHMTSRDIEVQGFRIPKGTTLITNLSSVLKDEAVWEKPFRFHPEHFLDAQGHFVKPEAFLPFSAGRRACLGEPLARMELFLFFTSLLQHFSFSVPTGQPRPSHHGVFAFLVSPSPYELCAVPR
On the % scale 0 is the no-effect control and ±100 the full control effect.

activity, negative = inhibition, inactive:
O=C(O)[C@@H]1[C@H](C(=O)O)[C@H]2C(=O)C=C[C@H]1N2Cc1ccccc1 3.08% [at 11.4 µM]
Cn1c(=O)n2n(c1=O)[C@H]1[C@H](O)[C@H]3O[C@@H]3/C(=N/OC[C@@H](O)COCc3ccco3)[C@@H]1CC2 15.6% [at 11.4 µM]
CC(=O)O[C@]1(C(C)=O)CC[C@@H]2[C@@H]3C=C(C)C4=CC(=O)CC[C@@]4(C)[C@H]3CC[C@]21C -7.62% [at 25.6 µM]
CN(C)CCSCCO 7.16% [at 11.4 µM]
CCCCN(c1ccccc1)c1ncnc2c1cnn2C -12.5% [at 11.4 µM]
O=C1C2[C@@H](c3ccccc3)N[C@@H](c3ccccc3)C1[C@H](c1ccccc1)N[C@H]2c1ccccc1 -8.91% [at 11.4 µM]
CC1=N[C@@](C)(COC(=O)[C@]2(C)N[C@](C)(CO)CO2)COC1=O 10% [at 11.4 µM]
Cn1c(=O)c2[nH]c(CCCCc3nc4c([nH]3)c(=O)n(C)c(=S)n4C)nc2n(C)c1=S -8.04% [at 11.4 µM]
C=C(C)CN(CC#N)CC(=C)C 5.94% [at 11.4 µM]
O=C(O)C[C@H]1OCC=C2C[N@@+]3([O-])CC[C@]45c6ccccc6N[C@@H]4[C@@H]1[C@H]2C[C@H]53 9.02% [at 11.4 µM]
O=C(O)c1cc(C(=O)C(=O)c2cc(C(=O)O)c(O)c3ccccc23)c2ccccc2c1O -0.777% [at 11.4 µM]

AC50, inactive:
Cc1ccc(-c2noc(-c3cc4ccccc4oc3=O)n2)cc1
Cc1cc(N(CN2CCCC2=O)C(=O)c2ccc(F)cc2)no1
O=C(COc1ccc([N+](=O)[O-])cc1)NCc1ccccc1
COc1ccccc1CN1CC[C@@]2(CCCN(C(=O)c3c(C)noc3C)C2)C1
CC1Cc2ccccc2N1C(=O)c1cc2c(=O)n3ccccc3nc2n1C (stereo not given)
CCOc1cc(/C=C2\N=C(C)OC2=O)cc(Br)c1OCC(=O)OC
CCCC1S/C(=N/N=C/c2ccc(OC)cc2)N(Cc2ccc(OC)cc2)C1=O (stereo not given)
Cc1cccc2c1OCC/C2=N\NC(=O)COc1ccccc1
Cc1[nH]n2c(=O)c(C#N)c(-c3ccccc3)nc2c1-c1ccccc1
O[C@H](CCCN1CCN(c2ncc(F)cn2)CC1)c1ccc(F)cc1
COc1ccc(S(=O)(=O)N2CCC(C(=O)NCC3CCCO3)CC2)cc1C (stereo not given)
Cc1ccccc1C(=O)Oc1ccc(Br)cc1C(=S)N1CCCC1
COc1cc2cc(CN(CCCO)S(=O)(=O)c3ccccc3Cl)c(=O)[nH]c2cc1OC
CN(C(=O)CCCOc1ccc2[nH]c(=O)ccc2c1)C1CCCCC1
COc1ccc(C)cc1NC(=O)c1cc2cc3ccc(C)cc3nc2o1
COc1ccc(C(=O)N2CCC[C@@]3(CCN(c4cccc(-c5ccccc5)c4)C3)C2)cc1
Cc1ccc(C)c(NC(=O)Cn2c([N+](=O)[O-])cnc2C)c1
O=C(Oc1ccccc1)N1CCC2(CC1)CN(c1ccccc1)C2
Cc1nc2cnc(N(C)C)nc2n(C2CC2)c1=O
CC(=O)N(CC(=O)O)c1ccccc1C(=O)O
COCCn1c(=O)cnc2cnc(Nc3cccc(OC)c3)nc21
COc1ccccc1CNc1cc(-c2cccc(NS(C)(=O)=O)c2)ncn1
CS(=O)(=O)c1nc2ccccc2n1Cc1ccccc1
CC(C)(C)c1nnc(NC(=O)c2cc(-c3ccccc3)nc3ccccc23)s1
COc1ccc(C(C(=O)NC2CCCC2)N(C(=O)c2snc(-c3ccc(F)cc3)c2N)c2ccc(F)cc2)cc1 (stereo not given)
CC(=O)NC(NC(C)=O)c1ccc(Br)cc1
O=C(O)CP(=O)(O)O
Cc1nc2cnc(Oc3ccccc3)nc2n(-c2ccccc2)c1=O
Cc1cnc(CNc2ncncc2-c2cccc(C#N)c2)cn1
CN(C)c1ncc2nc(-c3ccc(F)cc3)c(=O)n(C3CC3)c2n1
CCn1cc(C(=O)N/N=C(/C)c2ccc(F)cc2)c(=O)c2cc(F)c(N3CCCC3)cc21
CCn1c(SCC(=O)Nc2ccccc2C(=O)OC)nnc1-c1ccc(N)cc1
Cn1c(=O)c2cc(S(=O)(=O)NCCC(=O)Nc3ccc(Cl)cc3)ccc2n(C)c1=O
CN(C)CCNC(=S)Nc1cccc(Cl)c1
COCCCN1C(=O)C(=O)/C(=C(/O)c2ccc(OC)cc2C)C1c1cccnc1 (stereo not given)
NC(=O)N[C@H]1NC(=O)NC1=O
O=C(O)Cc1sc(-c2ccc(Cl)cc2)nc1-c1ccccc1
O=C(O)c1cc(=O)c2c(Cl)cc(Cl)cc2[nH]1
COc1ccc(N2C(=O)NC(NC(=O)c3ccncc3)(C(F)(F)F)C2=O)cc1 (stereo not given)

AC50, active:
CNCCC=C1c2ccccc2C=Cc2ccccc21 5.01 µM
CC(C)(C)C1CCC(OCC(O)CN2CCN(c3ccccc3)CC2)CC1 (stereo not given) 6.31 µM
CN(Cc1ccco1)c1ncnc2ccc(-c3ccccc3C(F)(F)F)cc12 10 µM
Cc1c(Cl)cccc1NC(=O)CN1CCC(C(O)(c2ccccc2)c2ccccc2)CC1 0.224 µM
COc1ccc(S(=O)(=O)N2CCCN(CC(=O)Nc3ccc(OC)c(Cl)c3)CC2)cc1 11.2 µM
C=CCn1c(=O)c(C(=O)NCCN(CC)CC)c(O)c2ccccc21 4.47 µM
c1ccc(C[n+]2cccc(-c3cc4ccccc4[nH]3)c2)cc1 1.26 µM
CCOC(=O)CSc1cc(CS(=O)c2ccc(Cl)cc2)nc(-c2ccccc2)n1 (stereo not given) 14.1 µM
CS(=O)(=O)N1CCC2(CCCN(C(c3ccccc3)c3ccccc3)C2)CC1 5.01 µM
Cc1noc(C)c1C(=O)N1CCC[C@@]2(CCN(Cc3ccccc3)C2)C1 7.94 µM
